The values that follow come from PubChem BioAssay (NCATS).

The source made the active and inactive calls. Calls come from the whole dose curve; as a rule, active = well fitted inhibition curve with a large enough effect; inconclusive = small, poorly fitted or top-dose-only effect; inactive = no such curve, though single readings can be large or run the other way.
% is set by controls: 0 for no effect and ±100 for the full control effect.

Chain of Single-stranded DNA cytosine deaminase (Homo sapiens) (Q9GZX7 whole entry, looked up): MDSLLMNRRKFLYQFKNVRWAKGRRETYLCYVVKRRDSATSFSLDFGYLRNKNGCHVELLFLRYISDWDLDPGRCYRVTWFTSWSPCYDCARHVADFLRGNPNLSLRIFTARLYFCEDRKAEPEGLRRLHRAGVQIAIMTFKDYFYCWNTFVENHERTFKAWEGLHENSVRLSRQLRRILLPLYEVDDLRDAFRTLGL

The target in this assay is Single-stranded DNA cytosine deaminase (Homo sapiens) (UniProt Q9GZX7). Put plainly: Validation qHTS assay for inhibitors of Activation Induced Cytidine Deaminase (AID): AID signal (AID 1347429). To be noted: Recombinant AID, FRET ssDNA deamination with UDG, fluorescence; series mostly up to 115 µM; activity change, negative = inhibition: at the top concentration. The text has this:
Assay Provider (PI) Patricia Gearhart Ph.D. National Institute on Aging National Institute of Health (NIH), Bethesda, MD Assay Provider (PI) Rahul Kohli Ph.D. Perelman School of Medicine University of Pennsylvania, Philadelphia, PA Activation-Induced Deaminase (AID) is a cytosine deaminase which converts cytosine into uracil within stretches of ssDNA. The presence of uracil in DNA initiates a cascade of mutagenic DNA repair to introduce point mutations and DNA double strand breaks. Specific targeting of AID to the immunoglobulin heavy chain loci (Igh) promotes mutagenesis in the antibody variable region for somatic hypermutation (SHM) or switch regions leading to class switch recombination (CSR). However, AID also plays a role in accumulating unnecessary mutations across the genome. Mis-targeting of AID results in the initiation of tumor development and leads to greater drug resistance among cancer cells when continually expressed. To identify an AID inhibitor, a small molecule library will be screened in collaboration with NCATS core facility at NIH. To confirm biological function, inhibitors will be examined in an in vitro murine B-cell activation assay and subsequent secondary validation screens. Top molecules will be further screened to identify inhibitory efficacy against a wild type primary splenocytes assay. Using these approaches, we hope to identify a small molecule with great efficacy and low toxicity for use as a molecular probe to further characterize AID's intricacies, or even as a therapeutic. A FRET based analysis of cytosine deamination, was developed to identify potential inhibitors of AID catalytic activity. This screen has two signal output, Read 1 evaluates the AID inhibition response. The second readout (Read 2) evaluates UDG response and is uses as a counterscreen to exclude false positive inhibitors. Inhibition in AID and inactivity in the UDG signal is the desired outcome for this assay.
PROTOCOL TABLE SEQUENCE No. (e.g., 1, 2, 3, etc.); […] (e.g., Cells, Incubation, Reagent, etc.); VALUE; DESCRIPTION 1a; Reagent; 3 uL; [4/3x] […] 250 nM DJC20 / 250 nM DJC23 [Substrate] 5; Time; 4 hr; incubation at room temperature 6; Reagent; 4 uL; [2x] 250 mM NaOH 7; Time; 15 sec; centrifuge at 1000 rpm 8; Time; 30 min; incubation at room temperature 9a; Detection; fluorescence (Read 1: AID); EnVision (PerkinElmer) plate reader, 540 excitation and 590 emission filters 9b; Detection; fluorescence (Read 2: UDG); EnVision (PerkinElmer) plate reader, 560 excitation and 665 emission filters NOTES (numbers refer to sequence above) 1a; Reagents were dispensed in a medium-binding black solid-bottom Greiner plates (789176F) using a BioRptr liquid dispenser. Dispense 3 uL of [4/3x] 1 uM AID (provided by Kohli lab) and [4/3x] 2 U/mL UDG (NEB M0280L) into columns 1, 2, 5 to 48. 1b; Dispense 3 uL of [4/3x] 2 U/mL UDG into column 3. 1c; Dispense 3 uL of [4/3x] 1 uM AID into column 4. 2a; Compound ([…] [uM] (0.64; 3.2; 16; 80; 400; 2,000; 10,000; 20,000) double pin-transferred (Dip Factor = 2) using the Kalypsys (Wako USA) pintool equipped with a 1536 pinhead for a final concentration range of 7.32 nM - 114 uM. 2b; 10 mM Aurintricarboxylic Acid (Sigma A1895) (ATA, 8-point, n = 2, 1:2.5 dilution in column 2) double pin-transferred (Dip Factor = 2) using the Kalypsys (Wako USA) pintool equipped with a 1536 pinhead for a [final] range of 186 nM - 114 uM. 3; Room temperature incubation. 4; Dispense 1 uL of substrate mixture from the Kohli lab [4x] […] DJC20 and [4x] 250 nM DJC23 into columns 1 to 48 . 5; Room temperature incubation. 6; Dispense 4 uL of substrate mixture [2x] 250 mM NaOH into columns 1 to 48. 7; Centrifugation step to remove bubbles. 8; Room temperature incubation 9a; Fluorescence signal (column label AID) was read using the EnVision plate reader. Excitation filter = 540(8) nm, barcode = 311; Emission filter = 590(20) nm, barcode = 217; Mirror = D555, barcode = 405. […]
On the technique in general: qHTS replaces the single test concentration by a dilution series.
On to `CC(C)c1ccc2c(c1)c(SC(C)(C)C)c(CC(C)(C)C(=O)O)n2Cc1ccc(Cl)cc1`, for which the “activity change, negative = inhibition” value is -14.1% (inactive).

Take `CCN(CC)C(=S)SSC(=S)N(CC)CC`: the “activity change, negative = inhibition” value was 14.6% (inactive).

Regarding `OC(CN1CCN(c2cccc(Cl)c2)CC1)C(c1ccccc1)c1ccccc1` (stereo unspecified), the “activity change, negative = inhibition” value is 7.11% (inactive).

With `O=C(c1ccccc1)c1ccc2n1CCC2C(=O)O` (stereo unspecified), the “activity change, negative = inhibition” value was 19.3% (inactive).

On to `O=C1c2c(O)cc(O)cc2OC(c2ccc(O)c(O)c2)C1O` (stereo unspecified), for which the “activity change, negative = inhibition” value was 20.6% (inactive).

With `COc1ccc2cc([C@H](C)C(=O)O)ccc2c1`, the “activity change, negative = inhibition” value is 5.04% (inactive).

`Nc1nc(N)c(N=O)c(OCC2CCCCC2)n1`: the “activity change, negative = inhibition” value was 11.7% (inactive).

With `NCCCCNCCCN`, the “activity change, negative = inhibition” value was 277% (inactive).

As for `Oc1ccc2ccccc2c1SSc1c(O)ccc2ccccc12`, the “activity change, negative = inhibition” value is 6.11% (inactive).

Regarding `O=c1cc(N2CCOCC2)oc2c(-c3ccccc3)cccc12`, the “activity change, negative = inhibition” value was 10% (inactive).

In the case of `O=c1c(O)c(-c2ccc(O)cc2O)oc2cc(O)cc(O)c12`, the “activity change, negative = inhibition” value is 18.6% (inactive).

Regarding `C[C@H](Cc1ccc(O)c(O)c1)[C@@H](C)Cc1ccc(O)c(O)c1`, the “activity change, negative = inhibition” value was -6.36% (inactive).

With `C[C@@H](N)C1CCC(C(=O)Nc2ccncc2)CC1` (stereo partly specified), the “activity change, negative = inhibition” value was 10.5% (inactive).

With `CNC[C@H](O)c1ccc(O)c(O)c1`, the “activity change, negative = inhibition” value was 49.6% (inactive).

For `Cc1cccc(C#Cc2ccccc2)n1`, the “activity change, negative = inhibition” value is 16.3% (inactive).

Turning to `NC(=NCc1ccccc1)NC(=O)c1nc(Cl)c(N)nc1N`, the “activity change, negative = inhibition” value was -4.3% (inactive).

For `O=C(CCc1ccc(O)cc1)c1c(O)cc(O)cc1O`, the “activity change, negative = inhibition” value was 6.51% (inactive).

For `CC1(C)C(=O)N(CCN2CCC(C(=O)c3ccc(F)cc3)CC2)c2ccccc21`, the “activity change, negative = inhibition” value is 7.02% (inactive).

Regarding `CC(=O)O[C@H]1C(=O)[C@@]2(C)C([C@H](OC(=O)c3ccccc3)[C@]3(O)C[C@H](OC(=O)[C@H](O)[C@@H](NC(=O)c4ccccc4)c4ccccc4)C(C)=C1C3(C)C)[C@]1(OC(C)=O)CO[C@@H]1C[C@@H]2O` (stereo partly specified), the “activity change, negative = inhibition” value is 13.4% (inactive).

Take `COc1cc2nc(N3CCN(C(=O)C4CCCO4)CC3)nc(N)c2cc1OC` (stereo unspecified): the “activity change, negative = inhibition” value is 27% (inactive).

For `O=C1NC(=O)C(c2ccccc2[N+](=O)[O-])=C1Nc1ccc(O)c(Cl)c1`, the “activity change, negative = inhibition” value is -24.9% (inactive).

`Cc1c(OCC(F)(F)F)ccnc1CS(=O)c1nc2ccccc2[nH]1` (stereo unspecified): the “activity change, negative = inhibition” value was 3.58% (inactive).

On to `COc1ccccc1N1CCN(CCN(C(=O)C2CCCCC2)c2ccccn2)CC1`, for which the “activity change, negative = inhibition” value is 21.2% (inactive).

`CN(C)CCCC1(c2ccc(F)cc2)OCc2cc(C#N)ccc21` (stereo unspecified): the “activity change, negative = inhibition” value was 10.2% (inactive).

For the compound `O=c1c(O)c(-c2cc(O)c(O)c(O)c2)oc2cc(O)cc(O)c12`, the “activity change, negative = inhibition” value is 24.1% (inactive).

In the case of `O=Nc1c(-c2c(O)[nH]c3cc(Br)ccc23)[nH]c2ccccc12`, the “activity change, negative = inhibition” value is 97.3% (inactive).

In the case of `Nc1nc(OCc2ccccc2)c2[nH]cnc2n1`, the “activity change, negative = inhibition” value was 8.64% (inactive).

As to `O=c1ccc2ccc(O)c(O)c2o1`, the “activity change, negative = inhibition” value is 22.2% (inactive).

With `CC1(C)NC(=O)N(c2ccc([N+](=O)[O-])c(C(F)(F)F)c2)C1=O`, the “activity change, negative = inhibition” value was -16.7% (inactive).

`Cc1cc(O)c2c(c1)C(=O)c1cc(O)cc(O)c1C2=O`: the “activity change, negative = inhibition” value is 148% (inactive).

With `Oc1ccc(-c2nc(-c3ccc(F)cc3)c(-c3ccncc3)[nH]2)cc1`, the “activity change, negative = inhibition” value was 11.3% (inactive).

Consider `O=C(O)c1cccnc1Nc1cccc(C(F)(F)F)c1`, for which the “activity change, negative = inhibition” value is 9.79% (inactive).

For `COc1cc2c(cc1OC)C1CC(=O)C(CC(C)C)CN1CC2` (stereo unspecified), the “activity change, negative = inhibition” value was 34.7% (inactive).

In the case of `CCOC(=O)C(C)Oc1cccc2c(=O)n(CC(=O)Nc3ccc4c(c3)OCCO4)ccc12` (stereo unspecified), the “activity change, negative = inhibition” value is 22.3% (inactive).

Consider `CC(=O)N1CCN(c2ccc(OC[C@H]3CO[C@](Cn4ccnc4)(c4ccc(Cl)cc4Cl)O3)cc2)CC1`, for which the “activity change, negative = inhibition” value was 10.2% (inactive).

As for `Nc1ccn([C@@H]2O[C@H](CO)[C@@H](O)C2O)c(=O)n1` (stereo partly specified), the “activity change, negative = inhibition” value was 0.587% (inactive).
